ELG1 repair inh: ELG1-dependent DNA repair inhibition | HEK293T ELG1-luciferase reporter, luminescence, 16 h; DNA damage induced by 5-fluorouridine | Potency, µM (highest dose often 46.1 µM), without a hit: top-dose activity change, negative = inhibition, actives largely listed as inhibitors | 330,000 compounds, 2.3% hits; note: potency is the fitted concentration of half-maximal effect; % is set by controls: 0 for no effect and ±100 for the full control effect; nearly all actives have a fitted effect of over 55% in size
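Quantitative HTS, concentration-response format. 2,000 cells/well co-treated with 5-fluorouridine and compound, 16 hr in 5% CO2 at 37 °C; ONE-Glo luminescence read after 30 min.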
FUS yeast rescue: FUS proteinopathy suppression in yeast; S. cerevisiae FUS-expressing, growth rescue, OD600, 24 h; 390,000 compounds, 0.24% hits; Potency, µM (doses to about 76.6 µM), usual class: activators;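 note: potency is the fitted concentration of half-maximal effect; plate controls were DMSO vehicle for no effect and reference control for full effect; nearly all actives have a fitted effect of over 55% in size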
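Compound concentration series was pinned onto galactose-induced FUS-expressing yeast seeded at OD 0.005. Plates sat 24hr at 30C; absorbance at 600 nm gave growth. DMSO served as background control.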
Giardia killer: kills Giardia lamblia; Giardia lamblia trophozoite viability; activity change, % at 7.66 µM, hits read low; 340,000 compounds, 0.15% hits; AID 540267; in the data active = activity change below about -80%; inconclusive = between about -30% and that limit;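 note: parasites exposed to compound for two days anaerobically before the ATP read; % is set by controls: 0 for no effect and ±100 for the full control effect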
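Each well holds 100 Giardia trophozoites and compound. After two days (48 hrs) at 37 deg C in anaerobic conditions, ATP is quantified by luminescence.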
TRPV1 potentiator: human TRPV1 potentiation; potentiation, % at 8.33 µM; Q8NER1; AID 540277; TRPV1-expressing cells, Fluo-8 calcium influx, capsaicin EC20 potentiation; 320,000 compounds, 0.02% hits; in the data active = potentiation above about 80%; inconclusive = between about 30% and that limit; note: 0% is about no effect
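Fluo-8 calcium influx in TRPV1-expressing cells, kinetic read (ex 480/em 520 nm). Compound added and read 3 min for agonist activity, followed by capsaicin at EC20 final and 2 min further read for enhancement.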
TRPV1 ag: agonists of human vanilloid receptor 1 (TRPV1); activation, % at 8.33 µM; Q8NER1; 320,000 compounds, 0.19% hits; TRPV1-expressing cells, Fluo-8 calcium influx, agonist mode; in the data active = activation above about 80%; inconclusive = between about 30% and that limit; note: 0% is about no effect
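Fluo-8 calcium influx in TRPV1-expressing cells, kinetic read (ex 480/em 520 nm). Compound added and read 3 min for agonist activity, followed by capsaicin at EC20 final and 2 min further read for enhancement.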
The depositor's hits bear a star; i = inactive; u = inconclusive; x = not tested or not shown; ! = not active in a repeat. Shown are actives, neighbours in structure and some others; about 2.3% of the full set was active somewhere. Unless noted, calls come from the whole dose curve; as a rule, active = well fitted curve in the direction sought with a large enough effect; inconclusive = small, poorly fitted or top-dose-only effect, or another doubt; inactive = no such curve, though single readings can be large; an effect the other way counts as inactive or inconclusive.

SMILES	ELG1 repair inh	FUS yeast rescue	Giardia killer	TRPV1 potentiator	TRPV1 ag
COc1ccc(OCCCC(=O)Nc2cccc(SC)c2)cc1	-2%	x	-14	-7	u
Cc1cc(C)nc(N/N=C/c2ccc(N3CCOCC3)cc2)n1	-1%	i	-6	2	-1
O=C1c2cccc3cccc(c23)C(=O)N1CC1CCN(CC(O)COc2ccc3ccccc3c2)CC1 (stereo not drawn)	u	i	-12	-4	9
Cc1ccc(NC(=S)NC(CO)C(O)c2ccc([N+](=O)[O-])cc2)cc1 (stereo not drawn)	4%	i	-9	2	-4
CC(C)(C)C(=O)Nc1cc2nn(-c3ccccc3)nc2cc1Cl	u	u	-93*	-11	13
Cc1ncoc1C(=O)Nc1ccc(Oc2ccccc2)cc1	u	i	-17	-23	84*
CCN(CC)CCN(Cc1cc2cc(C)ccc2[nH]c1=O)C(=O)Nc1ccccc1OC	-2%	i	-13	88*	-2
CC1(C)Cc2nc3oc4c(N(CCO)Cc5ccccc5)ncnc4c3cc2CO1	18µM*	i	3	24	3
Cc1c(C(=O)N2CCN(C(=O)c3ccccc3)CC2)oc2ccc(F)cc12	18µM*	i	-3	-9	7
Oc1c(C(Nc2nccs2)c2ccc(C(F)(F)F)cc2)ccc2cccnc12 (stereo not drawn)	2.6µM*	u	-9	13	4
Cc1nc2ccc(NC(=O)c3cccs3)cc2c(=O)n1Cc1ccc(Cl)cc1	7.3µM*	u	4	1	9
CN1C(=O)C[C@@](C#N)(C(=O)NCc2ccc3c(c2)OCO3)[C@H]1c1ccccc1	x	i	x	x	x
O=C(CSc1nnnn1-c1ccccc1)NC(=O)NCc1ccco1	4%	u	-14	0	1
O=C(Nc1cccc2ccccc12)c1ccc([N+](=O)[O-])s1	16µM*	i	-89*	-20	u
CCOC(=O)c1cnc2ccc(OCC)cc2c1N1CCN(c2ccccc2OC)CC1	15µM*	i	12	7	u
CCCC(=O)OCc1cnc(C)c2oc(=O)c(C(=O)Nc3ccccc3)cc12	x	i	x	x	x
CC(=O)N1CCN(c2ccc(NC(=O)c3ccc4c(c3)OCCO4)cc2Cl)CC1	u	i	-14	-4	9
COc1ccc(CN(CCC(c2ccc(F)cc2)C2CCOC(C)(C)C2)C(=O)c2ccco2)cc1 (stereo not drawn)	10µM*	u	-6	-10	u
CCC1CCCCN1C(=O)c1ccc([N+](=O)[O-])o1 (stereo not drawn)	5%	i	-97*	7	1
Cc1nn(-c2ccccc2)c(N2CCCC2)c1/C=N/NC(=O)c1cc(-c2cccs2)nc2ccccc12	15µM*	i	2	u	3
CCOC(=O)C1=C(C)N=c2s/c(=C\c3ccc(O)c([N+](=O)[O-])c3)c(=O)n2C1c1ccccc1OC (stereo not drawn)	-29%	i	u	-5	1
N=C1/C(=C/c2coc3ccccc3c2=O)C(=O)N=C2SC(c3ccco3)=NN12	0%	i	14	4	7
O=c1c(O)c(-c2ccccc2)oc2cc(O)cc(O)c12	13µM*	i	-22	x	x
Cc1cc(C)c(NC(=O)CSc2n[nH]c(-c3ccccc3Cl)n2)c(C)c1	x	i	x	x	x
N#Cc1cccc(C(=O)C(=O)N2CCN(c3ccccc3)CC2)c1	x	i	x	x	x
SMILES	ELG1 repair inh	FUS yeast rescue	Giardia killer	TRPV1 potentiator	TRPV1 ag
O=C(Nc1cccc(C(F)(F)F)c1)N1CCC(CN2CCCCCC2)CC1	x	i	x	x	x
CCOC(=O)C1(Cc2ccccc2)CCN(Cc2ccc(COC)o2)CC1	-6%	i	17	-5	8
COc1ccc(-c2noc(N3CCC(C(=O)Nc4ccc(F)cc4F)CC3)n2)cc1	-14%	i	-8	-14	u
Cc1nc(Nc2ccc(S(=O)(=O)N3CCCCC3C)cc2)c2nnn(Cc3ccccc3)c2n1 (stereo not drawn)	7.3µM*	x	3	-43	-1
O=C1C(Nc2cccc(O)c2)=C(N2CCCCC2)C(=O)c2ccccc21	13µM*	i	9	-3	11
N#Cc1c(C(F)(F)F)cc(-c2cccs2)nc1SCC(=O)Nc1ccc(F)cc1	x	i	x	x	x
CC1CCN(S(=O)(=O)c2ccc3c(c2)c(=O)c(C(=O)NCc2cccs2)cn3C)CC1	0%	i	5	2	3
Cn1cccc/c1=N\c1cccc[n+]1C	18µM*	i	-7	-8	0
COc1ccc(C(=O)COC(=O)C(CCCCN2C(=O)C3C4C=CC(C4)C3C2=O)N2C(=O)C3C4C=CC(C4)C3C2=O)cc1 (stereo not drawn)	5.8µM*	i	13	-38	0
COc1ccc(-c2cc(C(=O)NCCc3ccc(OC)c(OC)c3)c3ccccc3n2)cc1	x	i	x	x	x
CCNC(=O)CC1C(=O)N(c2ccc(C)cc2)C(=O)N1Cc1ccc(C)cc1 (stereo not drawn)	x	i	x	x	x
CC(=O)Nc1ccc(S(=O)(=O)N2CCC(C(=O)c3ccc(Cl)cc3)CC2)cc1	18µM*	i	5	5	0
Cc1cccc(N2CCN(C(=O)c3cn(C)c(=O)c4c3c3ccccc3n4C)CC2)c1C	23µM*	u	5	4	8
CCOC(=O)N1CCC(N2CCCC(C(=O)c3ccc4cc(OC)ccc4c3)C2)CC1 (stereo not drawn)	23µM*	i	-16	-13	u
CN1CCc2nc3sc(C(=O)Nc4c(F)cccc4F)c(N)c3cc2C1	x	i	x	x	x
CNC(=S)N1N=C(c2ccc(C)cc2)CC1c1ccc(Cl)cc1 (stereo not drawn)	16µM*	i	-9	-4	0
Cc1ccc(C)c(NC(=S)Nc2cccnc2)c1	7%	i	1	-36	0
CCc1ccc(-n2nc(CO)c(C(=O)NCCc3ccccc3)n2)cc1	x	i	x	x	x
CCOc1cccc(C2c3[nH]c4ccccc4c3CCN2C(=O)CCc2ccccc2)c1 (stereo not drawn)	x	i	x	x	x
Cn1c(=O)c2c(nc(Oc3ccccc3)n2C)n(C)c1=O	16µM*!	i	17	-1	1
CC1(C)CC(=O)c2cc(-c3nc(-c4ccc(Br)cc4)cs3)c(=O)n(-c3ccccc3)c2C1	x	i	x	x	x
CNc1ccccc1C(C)(C)c1cc(-c2cccc(Br)c2)no1	9.2µM*	i	-6	-6	5
O=S(=O)(c1ccc2c(c1)CCC2)N1CCN(c2nc(-c3ccccc3)nc3ccccc23)CC1	x	x	14	x	x
Cc1nc(SCC(=O)Nc2nc3ccccc3s2)c(C#N)c(C)c1C	5.2µM*	i	u	u	-4
O=C(N/N=C/c1ccc2c(c1)OCO2)c1ccc(NC(=O)c2ccccc2Cl)cc1	13µM*	i	1	-11	u
COc1ccc(-c2cc3nc4c(c(N5CCC6(CC5)OCCO6)n3n2)CCC4)cc1	u	i	12	-15	30
Cc1ccc(C)c(NC(=O)C(=O)NCCc2csc(-c3ccc(C(F)(F)F)cc3)n2)c1	x	i	x	x	x

Screening results as filed in PubChem BioAssay.
